Consider 30 compounds from PubChem BioAssay (NCATS).

Results filed as inconclusive are left out. Unmarked numbers belong to inactive results. Active and inactive are the calls of the source. Calls come from the whole dose curve; as a rule, active = well fitted curve in the direction sought with a large enough effect; inconclusive = small, poorly fitted or top-dose-only effect, or another doubt; inactive = no such curve, though single readings can be large; an effect the other way counts as inactive or inconclusive.
% is set by controls: 0 for no effect and ±100 for the full control effect.

The target of one assay is Calcium and integrin-binding protein 1 (Homo sapiens) (UniProt Q99828). In words: Primary qHTS for Identification of Calcium Integrin Binding Protein 1 (CIB1) Competitor (AID 1508620). Note: top concentration of the series differs between compounds. The following applies: CIB1-GST / FITC-alphaIIb peptide fluorescence polarization; series mostly up to 114 µM; activity change, negative = inhibition: at the top concentration. Summed up: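 Fluorescence polarization competition: GST-tagged CIB1 (1 uM final) preincubated with compound 15 min at room temperature, then FITC-labelled alphaIIb peptide (100 nM final) added. After 15 min at room temperature, polarization read at Ex 480/Em 540.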
Sequence of Calcium and integrin-binding protein 1 (Homo sapiens) (Q99828 whole entry, looked up): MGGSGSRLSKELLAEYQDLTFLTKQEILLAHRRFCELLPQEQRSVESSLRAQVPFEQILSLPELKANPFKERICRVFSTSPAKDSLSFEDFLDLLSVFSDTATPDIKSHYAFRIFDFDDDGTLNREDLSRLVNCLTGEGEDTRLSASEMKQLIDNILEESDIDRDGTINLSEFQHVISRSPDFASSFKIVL
(In qHTS, concentration-response curves come from the screen itself.)
With `CCC(C)C(C)(COC(N)=O)COC(N)=O` (centres undefined), the “activity change, negative = inhibition” value was 6.33%.

`COc1cc(CC(C)N)cc(OC)c1OC` (centres undefined): the “activity change, negative = inhibition” value was 3.83% [at 228 µM].

Turning to `CC[N+]1(CC)CCC(OC(=O)C(O)(c2ccccc2)c2ccccc2)C1` (centres undefined), the “activity change, negative = inhibition” value is -0.63%.

In the case of `C#C[C@]1(O)CC[C@H]2[C@@H]3CCC4=CC(=O)CC[C@]4(C)[C@H]3CC[C@@]21C`, the “activity change, negative = inhibition” value is 5.09%.

As to `C=C(C)[C@H]1CN[C@H](C(=O)O)[C@H]1CC(=O)O`, the “activity change, negative = inhibition” value is -3.02%.

For the compound `CN1CC[C@]23c4c5ccc(O)c4O[C@H]2[C@@H](O)C=C[C@H]3[C@H]1C5`, the “activity change, negative = inhibition” value was 2.77% [at 228 µM].

Take `c1ccc(N2CCNCC2)cc1`: the “activity change, negative = inhibition” value was 2.77%.

As for `C[C@]12CC[C@@H]3c4ccc(OC(=O)N(CCCl)CCCl)cc4CC[C@H]3[C@@H]1CC[C@@H]2OP(=O)(O)O`, the Potency result is “inactive”.

Turning to `ClCCN1CCCC1`, the “activity change, negative = inhibition” value was -0.427%.

Take `C=CCC1(C(C)CC)C(=O)NC(=O)NC1=O` (centres undefined): the “activity change, negative = inhibition” value was -0.579%.

For the compound `Clc1ccc(C(c2ccc(Cl)cc2)C(Cl)(Cl)Cl)cc1`, the “activity change, negative = inhibition” value was 3.63%.

Take `CCCN(CCC)C(=O)Cc1c(-c2ccc(Cl)cc2)nc2ccc(Cl)cn12`: the “activity change, negative = inhibition” value is 1.93%.

As for `CC(=O)NC1CCSC1=O` (centres undefined), the “activity change, negative = inhibition” value was -0.295%.

Tested on in a further assay: not listed separately
As to the kind of experiment: Primary qHTS for small molecule stabilizers of the endoplasmic reticulum resident proteome: Secreted ER Calcium Modulated Protein (SERCaMP) assay (AID 1508630). The following applies: SH-SY5Y GLuc-SERCaMP (Gaussia luciferase released on ER calcium loss) secretion, thapsigargin, luminescence; series mostly up to 38.4 µM; activity change, negative = inhibition: at the top concentration. In outline:
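GLuc-SERCaMP-expressing SH-SY5Y cells, pretreated 16 h with compound, are challenged with thapsigargin to empty ER calcium stores; after 4 h, coelenterazine is added directly to the medium and luminescence is imaged.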
Regarding `COP(=S)(OC)Oc1ccc(SC)c(C)c1`, the “activity change, negative = inhibition” value is -1.43%.

Regarding `Cc1ncsc1CCCl`, the Potency entry is “inactive”.

On to `COc1ccc2c(c1OC)C(=O)O[C@H]2[C@@H]1c2cc3c(cc2CCN1C)OCO3`, for which the Potency entry is “inactive”.

As for `CN1C(=O)COc2c(C(=O)NC3CN4CCC3CC4)cc(Cl)cc21` (centres undefined), the “activity change, negative = inhibition” value is -69.6%.

With `CCCCCCCCCC(=O)O[C@H]1CC[C@H]2[C@@H]3CCC4=CC(=O)CC[C@@H]4[C@H]3CC[C@]12C`, the “activity change, negative = inhibition” value is -13.7%.

Take `CC(C(=O)c1ccccc1)N(C)C` (centres undefined): the “activity change, negative = inhibition” value is -19.5%.

`O=c1c(C2CC(c3ccc(-c4ccc(Br)cc4)cc3)Cc3ccccc32)c(O)sc2ccccc12` (centres undefined): the “activity change, negative = inhibition” value is 3.15%.

Take `CN(C)CCc1c[nH]c2cccc(OP(=O)(O)O)c12`: the “activity change, negative = inhibition” value was -17.5% [at 76.3 µM].

With `O=C1OC(CCN2CCCCC2)OC1(c1ccccc1)c1ccccc1` (centres undefined), the “activity change, negative = inhibition” value is -14.7%.

For the compound `CCC(C)(C)c1ccc(O)cc1`, the “activity change, negative = inhibition” value was 7.65%.

As for `CC(C)(C)NCC(O)c1ccccc1Cl` (centres undefined), the Potency entry is “inactive”.

`NC(=O)c1cc([N+](=O)[O-])cc([N+](=O)[O-])c1`: the “activity change, negative = inhibition” value was -14.4%.

For the compound `O=C1OC(c2ccc(O)c(S(=O)(=O)O)c2)(c2ccc(O)c(S(=O)(=O)O)c2)c2c(Br)c(Br)c(Br)c(Br)c21`, the “activity change, negative = inhibition” value is -30.1%.

Regarding `CC1(C)C(C=C(Cl)Cl)C1C(=O)OC(C#N)c1cccc(Oc2ccccc2)c1` (centres undefined), the “activity change, negative = inhibition” value is 24.4%.

With `CCc1cc2c(s1)-n1c(C)nnc1CN=C2c1ccccc1Cl`, the “activity change, negative = inhibition” value is -16.2%.

As for `CCC(C)C(C)(COC(N)=O)COC(N)=O` (centres undefined), the “activity change, negative = inhibition” value was -12%.

In the case of `C#C[C@]1(O)CC[C@H]2[C@@H]3CCC4=CC(=O)CC[C@]4(C)[C@H]3CC[C@@]21C`, the “activity change, negative = inhibition” value is -14.4%.

Turning to `C=C(C)[C@H]1CN[C@H](C(=O)O)[C@H]1CC(=O)O`, the “activity change, negative = inhibition” value is 4.25%.

As for `C[C@]12CC[C@@H]3c4ccc(OC(=O)N(CCCl)CCCl)cc4CC[C@H]3[C@@H]1CC[C@@H]2O`, the “activity change, negative = inhibition” value is -17.5%.

As to `ClCCN1CCCC1`, the “activity change, negative = inhibition” value is -27.1%.

As for `COc1cccc2c1C(=O)c1c(O)c3c(c(O)c1C2=O)C[C@@](O)(C(=O)CO)CC3OC1CC(N2CCOC(OC)C2)C(O)C(C)O1` (some centres undefined), the “activity change, negative = inhibition” value is 171%.
